Compounds without any hit were thinned out: in the full panel of roughly 83,000, 20% have a hit.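 Plates (96-well) were seeded with cells, treated with compound at one concentration, and incubated for 48 hours before percent growth was determined.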 Values without a mark were called inactive. Activity calls are given as the source filed them. Rule for the calls: active = growth percent below 10; inactive = the rest.

In this assay the test system is MDA-MB-468 breast. As to the kind of experiment: NCI-60 one-dose screen, 48 h (100 = growth as untreated, 0 = no growth, -100 = all killed). The settings on record: 10 µM unless noted.
On to `CC(=O)OC(C)COc1ccc(-c2ccccc2)cc1` (stereo not given), for which the growth is 98.4%. As to `CCN1CCN(C(=O)[C@@]2(C)CC[C@]3(C)CC[C@]4(C)C(=CC(=O)[C@@H]5[C@@]6(C)CC[C@H](OC7C[C@@H](O)[C@@H](O)C(C)O7)C(C)(C)[C@@H]6CC[C@]54C)[C@@H]3C2)CC1` (stereo not given in full), the growth is 16.9%. For the molecule `CNC(=O)c1cc(Oc2ccc3nc(Nc4ccc(Cl)c(C(F)(F)F)c4)ccc3c2)ccn1`, the growth is 45.3%. Take `c1cnc2ccc3ncccc3c2c1`: the growth is 122%. Turning to `O=C1/C(=C/c2cccc(Cl)c2)CCc2ccccc21`, the growth was 93.5%.

On to `COc1cc2ncnc(Nc3ccc(F)c(Cl)c3)c2cc1OCC(=O)N1CCOCC1`, for which the growth is -15.9% (active). The same measure for `O=C(/C=C/c1ccc(Cl)cc1)c1ccc(Cl)cc1`: 88.3%.

As for `Cc1ccncc1NC=O`, the growth was 107%. For `COc1ccc(CNC(=O)C(O)C(Cc2ccccc2)NC(=O)c2[nH]c3ccccc3c(=O)c2C)cc1OC` (stereo not given), the growth is 102%.

`COc1cc2ccnc(C=O)c2cc1OC`: the growth is 82.5%. `CCOC(=O)/C=C(/C)Sc1cc(O)c2ccccc2c1O`: the growth was 29.9%.

Consider `Cc1cn(-c2cc(C(=O)Nc3cccc(-n4ccc5c(NC(=O)c6ccccc6)nccc54)c3)cc(C(F)(F)F)c2)cn1`, for which the growth is -9.97% (active).

Turning to `COc1ccc(-c2nc(/C=C3\C(=O)N(C)c4ccccc43)c3ccccn23)cc1`, the growth is 98.5%.

As for `COc1ccc(/C=N\NC(=O)c2ccc3nc(-c4ccc(Cl)cc4)[nH]c3c2)cc1`, the growth was 24.2%. For the molecule `O=C(CNc1nc(-c2ccc(Cl)cc2)cs1)Nc1ccc(-c2nc3ccccc3s2)cc1`, the growth is -39.5% (active). For `N#CC1=C(N)Oc2c(ccc3ccccc23)C1c1ccc([N+](=O)[O-])cc1` (stereo not given), the growth was 90%. The same measure for `CCCCS(=O)(=O)Oc1ccc(-c2nc(C)c(C(=O)OCC)s2)cc1C=O`: 52.1%; for `Nc1ncc(-c2ccc3ncnc(Nc4cncc(Cl)c4)c3c2)cn1`: 7.6% (active); for `CCC(C)[C@@H]1NC(=O)[C@@H]2CCCN2C(=O)[C@H](Cc2ccccc2)NC(=O)[C@@H]2CCCN2C(=O)[C@H](Cc2ccccc2)NC(=O)[C@@H]2CCCN2C(=O)[C@H](Cc2ccccc2)NC1=O` (stereo not given in full): 116%. The same measure for `CC(C)=CCC[C@](C)(O)[C@H]1CC[C@]2(C)[C@@H]1CC[C@@H]1[C@@]3(C)CC[C@H](N)C(C)(C)[C@@H]3CC[C@]12C`: 62%; for `CC(C)=NNc1ccccn1`: 12.9%. `COc1ccc(Nc2ncc(C#N)c(NCCCNC(=O)C3CCC3)n2)cc1`: the growth was 43%. In the case of `O=S(=O)(NCCNc1nccc(-c2c(-c3cccc(F)c3)nc3occn23)n1)c1ccc(Br)cc1`, the growth was 67.7%. For the molecule `CSc1nc(=S)c2nc(SC)n(-c3ccccc3)c2[nH]1`, the growth is 91.1%.

Take `CCNCCNc1cc(-c2ccc(C#N)cc2)c(C#N)c2nc3ccccc3n12`: the growth is -14.1% (active). Turning to `O=C(Nc1ccc(Cl)c(Cl)c1)OCc1ccco1`, the growth is 0.972% (active). The same measure for `C/C(=N/NC(N)=S)c1sc(Nc2cccc(Cl)c2)nc1C`: 47.3%; for `CCCC/C(=C\c1ccc(O)c(O)c1)C(=O)NC(Cc1ccccc1)C(=O)C(=O)NCCc1ccc(OC)cc1` (stereo not given): 93.2%. For the molecule `COC(=O)[C@]12CC[C@@H](C)[C@H](C)[C@@H]1C1=CC[C@@H]3[C@@]4(C)C(C=O)=C[C@@](C)(COC(=O)/C=C/c5ccccc5)[C@@H]4[C@H](O)C[C@@]3(C)[C@]1(C)CC2`, the growth is 14.9%. Consider `N#Cc1c(-c2cccs2)cc(-c2cnccn2)nc1SCC(=O)N/N=C/c1ccncc1`, for which the growth was 103%. For the molecule `CSC(=N\N=C\c1ccc(N(C)C)cc1)/N=C/N(C)C`, the growth is 83.5%. The same measure for `COc1ccc(C(O)(c2ccccc2)C(C(=O)O)c2ccccc2)cc1` (stereo not given): 110%.

For the molecule `COCCOCCCl`, the growth was 102%.

For the molecule `O=C(C(=O)c1ccc2c(c1)OCO2)c1ccc2c(c1)OCO2`, the growth is 96.9%.

As to `CC1(c2ccccc2)CO1` (stereo not given), the growth is 110%. On to `COc1ccc(/C=N/NC(=O)c2[nH]c3ccc(Br)cc3c2-c2ccccc2)s1`, for which the growth was -24% (active). The same measure for `CC1C2CCC(C2)C1COCCOCCO` (stereo not given): 102%. For `NC(=O)SCC(=O)Nc1ccccc1-c1ccccc1`, the growth is 99.9%. Take `Fc1ccc(-c2cc3nc(C(Cl)Cl)nc(-c4ccc(F)cc4)n3n2)cc1`: the growth is -63.6% (active). As to `CC(C)n1nc(-c2ccc3oc(N)nc3c2)c2c(N)ncnc21`, the growth is -34.1% (active).
